# aSyn UTR act: Activators via SNCA 5'UTR binding, MLPCN. alpha-synuclein 5'UTR reporter, activators screen. activity score, % (tested at 7.5 µM), hits read low. 300,000 tested, 7.1% active. AID 1814; in the data active = activity score below about -60%
# Active calls of the source: *. The list is a sample of the results.
SMILES,aSyn UTR act
Cc1c(C(=O)Nc2cc(F)ccc2F)sc2nc3n(c(=O)c12)CCCCC3,-118*
Cc1nn(C(C)(C)C)c(C)c1/C=N/OC(=O)Nc1ccc(Cl)cc1,94
O=C(CSc1nnc(SCc2ccc(Cl)cc2)s1)N/N=C/c1c(Cl)cccc1Cl,-69*
O=C(Nc1ccccc1F)Nc1ccccc1Br,-106*
CCC(=O)NC(=S)Nc1ccc(-c2nc3ccc(C)cc3s2)cc1,-238*
Cc1nc(Nc2ccccc2)sc1C(=O)c1ccc(F)cc1,-94*
CCOC(=O)/C(C#N)=C/c1ccc(-c2ccsc2C(=O)OC)o1,-117*
CCOC(=O)C(=O)N(Nc1ccc(C)cc1)c1ccc(C)cc1,-178*
O=C(Nc1cccnc1)c1ccc2ccccc2c1O,-137*
O=C(/C=C/Nc1ccc(Nc2ccccc2)cc1)c1cccs1,-170*
O=C(N/N=C/c1cccc(F)c1)c1csc2c1CCCC2,-144*
Cc1cccc(S(=O)(=O)Nc2ccc(-c3nc4ccc(C)cc4s3)cc2)c1,-172*
O=C(Nc1ccccc1)Nc1ccc(Br)cc1F,-163*
Cc1ccc(C(=O)N/N=C/c2ccc([N+](=O)[O-])s2)cc1,108
CCC(C)NC(=O)c1cc(-c2ccccc2O)on1 (centres undefined),-83*
O=C1C(=O)c2c(C(=O)c3ccccc3)coc2-c2ccccc21,-105*
CC(C)c1cc(CNC(=O)CCc2nnc(CCCc3ccccc3)o2)on1,-77*
COc1cc(C2C(C#N)=C(N)Oc3cc4c(cc32)OCO4)cc(OC)c1OC (centres undefined),111
CCCCNc1cnn(-c2ccccc2)c(=O)c1Cl,-74*
COc1ccc(-c2n(CC(=O)OC3CC(C)CCC3C(C)C)c3ccccc3[n+]2C)cc1 (centres undefined),101
Fc1ccc(Nc2ccc(-c3ccc(F)cc3)nn2)cc1,-161*
O=C(N[C@H]1CC1c1ccccc1)c1ccc([N+](=O)[O-])cc1 (some centres undefined),-107*
Cc1ccc(NC(=O)c2sc3nc(C)cc(C)c3c2N)cc1,-75*
Cc1ccc(N2C(=O)c3n[nH]c(C)c3C2c2ccco2)cc1 (centres undefined),-65*
COc1ccc(-c2nn(-c3ccccc3)cc2/C=N/N2C(=O)CSC2=S)cc1,-83*
SMILES,aSyn UTR act
Cc1cccc(NC(=S)N/N=C/c2c[nH]c3ccccc23)c1,-65*
CCOC(=O)c1cc([N+](=O)[O-])sc1NC(=O)c1ccc(S(=O)(=O)N2CC3(C)CC2CC(C)(C)C3)cc1 (centres undefined),55
COC(=O)c1ccc(Nc2nc(C)cc(C)n2)cc1,-83*
Cc1ccc(Nc2nnc(SCC3CCCCO3)s2)cc1 (centres undefined),-137*
Cc1cc(C)c2c(N)c(C(=O)Nc3cccc(C)c3C)sc2n1,-268*
CCC(=O)Nc1cnc(NC(=O)c2cccc(F)c2)cc1C,-107*
Cc1ccc(NC(=O)Nc2ccc3c(c2)CCC3)cc1,-124*
Cc1cc(C)cc(C(=O)NC(=S)Nc2ccc3c(c2)OCCO3)c1,-219*
CC(C)C(=O)N1CCN(c2ccc(NC(=O)c3ccc4c(c3)OCCO4)cc2Cl)CC1,-109*
COc1ccc(NC(=O)c2cccc([N+](=O)[O-])c2)cc1,-105*
O=C1CCCc2nc(N3CCN(C(=O)c4ccco4)CC3)ncc21,-93*
C/C(=N\Nc1ccc([N+](=O)[O-])cc1)c1ccco1,-180*
CC(=O)Nc1cccc(-c2nc3ccccc3s2)c1,-133*
CN1CCCC1CCNc1ccc2sc3ccccc3c(=O)c2c1 (centres undefined),-114*
COc1ccc(N=CC2=C(O)c3ccccc3C2=O)c(OC)c1,63
CN(Cc1cccs1)C(=O)CCCc1c[nH]c2ccccc12,-133*
O=C(COc1ccc(/C=N/NC(=O)c2cc3ccccc3o2)cc1Br)Nc1ccccc1,116
CN(C)S(=O)(=O)Oc1cccc(C(=O)Nc2ccc(Cl)cc2)c1,-129*
CSc1nc2ccc(NC(=O)NC(=O)c3c(F)cccc3F)cc2s1,-125*
CC(=O)Nc1nc(-c2ccc(Cl)cc2)ns1,-206*
COc1ccc(C2=NN(CN3C(=O)C(=O)c4ccccc43)C(c3ccc(Br)cc3)C2)cc1 (centres undefined),-115*
O=C(Nc1ccc2c(c1)OCO2)c1cc(-c2ccccc2Cl)on1,-143*
CC(CC(=O)c1cccs1)CC(=O)c1cccs1,-144*
CCN1CCCC1CNC(=O)c1cc(COc2ccc(C)c(C)c2)on1 (centres undefined),-63*
O=C(Nc1ccc(N2CCOCC2)c(Cl)c1)c1cc2ccccc2o1,-204*
SMILES,aSyn UTR act
COc1ccc(C(=O)Cc2ccc3c(c2)OCO3)c(O)c1,-107*
C(=N\Nc1nc2ccccc2[nH]1)/c1c[nH]c2ccccc12,-224*
O=C(O)/C=C/c1ccc2ccccc2n1,-64*
CC(=O)N1N=C(c2ccc(C)cc2)OC1c1ccc(C)cc1 (centres undefined),-129*
CCC(=O)Nc1nc2ccccc2n1Cc1ccc(C)cc1,77
CC(C)(C)C(=O)Nc1sc(-c2ccccc2)cc1C(=O)O,-87*
COc1ccc(-c2nc(NC(=O)Cn3c(=O)oc4ccccc43)sc2C)cc1,-70*
O=C1CC(c2ccccc2Cl)=NN(c2ncnc3ccccc23)C1=O,-74*
CCN1CCN(Cc2ccc(NC(=O)Nc3ccccc3Cl)cc2)CC1,-87*
O=C(Nc1ccc(N2CCOCC2)c(Cl)c1)c1ccc(Cl)cc1,-126*
Oc1oc(-c2ccccc2)nc1/C=N/c1ccccn1,-86*
Cc1c(C(=O)Nc2ccccc2[N+](=O)[O-])csc1-c1ccccc1,-142*
COc1ccc(NC(=O)c2cnc(SC)nc2)cc1,-124*
Cc1snc(SCC(=O)c2ccc(F)cc2)c1C#N,-124*
Cc1ccc(NC(=S)Nc2cccc3cnccc23)cc1,-102*
Cc1ccc(O)c(-c2cc3ccccc3[nH]2)c1,-131*
C/C(=N/NC(=O)c1cc2ccccc2cc1O)c1ccco1,-64*
COc1ccc2oc(=N)c(C(=O)Nc3cccc(C)c3C)cc2c1,-158*
Cc1cc(-c2ccc(C(C)C)c(S(=O)(=O)N3CCN(c4ccccc4)CC3)c2)on1,56
Cc1cc(C)c2cc(C(=O)Nc3ccccc3)[nH]c2c1,-81*
NC(=O)Nc1ccc2c(c1)OCCO2,-113*
CS(=O)(=O)c1ccccc1-c1nc(-c2ccc(C(F)(F)F)cc2)no1,-62*
CC(C)(C)OC(=O)N/N=C/c1cccc([N+](=O)[O-])c1,-129*
COc1ccc(C(=O)Nc2ccc(NC(=O)C3CC3)nc2)cc1,-87*
O=C(O)c1ccc2c(=O)n3c(nc2c1)/C(=C/c1ccc(F)cc1)CC3,-73*
SMILES,aSyn UTR act
CC(=O)Oc1ccc(C(=O)Cc2ccc3ccccc3n2)c(O)c1C,-143*
C=CCN(CC=C)CCOc1ccc(OC(C)C)cc1,-63*
COc1ccc(OC)c(NC(=O)c2nc(S(=O)(=O)Cc3ccccc3)ncc2Cl)c1,99
Cc1ccc(/C=C(\C#N)C(=O)Nc2ccccn2)o1,-164*
COc1ccccc1N1CCN(/N=C/c2cccc(OC)c2O)CC1,-67*
O=C(CN1CCN(CCN2C(=O)c3cccc4cccc(c34)C2=O)CC1)c1ccc(F)cc1,-65*
Cc1ccc(-c2cn3cccnc3n2)cc1,-119*
COc1ccc(OCCSc2nc(N)cc(N)n2)cc1,-103*
COc1ccc(-c2cc(C(=O)NCc3cccs3)no2)cc1,-170*
Cc1ccc(C(=O)Nc2cccnc2)cc1Cl,-172*
COc1cc(C=O)c(Br)cc1OCc1ccc(C)cc1,-204*
COc1ccc(NC(=O)c2cc3ccccc3o/c2=N\NS(=O)(=O)c2ccc(C)cc2)cc1,-133*
O=C(CSc1ccccn1)c1ccc2c(c1)OCO2,-149*
CCn1cc(SCC(=O)N2CCOCC2)c2ccccc21,-114*
Cc1ccc(-c2csc(N/N=C/c3ccco3)n2)cc1,-232*
Cc1ccc2c(c1)N=C(c1ccccc1)CC(C(Cl)Cl)=N2,-74*
CCC(=O)Nc1nc2cc(OC)ccc2s1,-107*
COc1ccccc1/C=C/C=N/NC(=O)c1cccs1,-180*
